Compounds without any hit were thinned out: in the full panel of roughly 83,000, 20% have a hit.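 In brief: 96-well plates, 48 h treatment, single concentration, percent growth endpoint.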 Unmarked numbers belong to inactive results. Active and inactive are the calls of the source. Rule for the calls: active = growth percent below 10; inactive = the rest.

Test systems include HCT-15 colon; HT29 colon; SNB-19 CNS; U251 CNS; PC-3 prostate; SK-MEL-5 melanoma; UACC-62 melanoma; LOX IMVI melanoma; SK-MEL-28 melanoma; SK-MEL-2 melanoma; EKVX NSCLC; SN12C renal; UO-31 renal; TK-10 renal; ACHN renal; CAKI-1 renal; CCRF-CEM leukemia; MOLT-4 leukemia; A498 renal; SNB-75 CNS.
What all share (assay): NCI-60 one-dose screen, 48 h (100 = growth as untreated, 0 = no growth, -100 = all killed)
Common to all, as to details: 10 µM unless noted

As to `CCN(CC)CCn1c(=O)c2cc(OC)c(OC)cc2c2ccc3cc4c(cc3c21)OCO4`, the growth in the assay with HCT-15 colon was 54.7%; with HT29 colon, 17.1%; with SNB-19 CNS, 27.1%; with U251 CNS it was 22.7%; in the assay with PC-3 prostate, 48%; with SK-MEL-5 melanoma, 36.1%. Moreover, the growth in the assay with UACC-62 melanoma was 16.8%; in the assay with LOX IMVI melanoma it was -42.2% (active); in the assay on SK-MEL-28 melanoma it was 53.4%; with SK-MEL-2 melanoma it was 93.2%; in the assay on EKVX NSCLC, 83.9%; with SN12C renal, 32.9%. In addition, the growth was 22.8% in the assay on UO-31 renal; 67.6% with TK-10 renal; 10.2% in the assay with ACHN renal; 17.3% with CAKI-1 renal; 2.85% (active) in the assay on CCRF-CEM leukemia; -9.32% (active) in the assay with MOLT-4 leukemia.
Take `COc1cccc(-c2nc3occn3c2-c2ccnc(NCCCNS(=O)(=O)c3ccc(C(F)(F)F)cc3)n2)c1`: the growth in the assay on HCT-15 colon is 85.3%; in the assay on HT29 colon it was 73.5%; in the assay on SNB-19 CNS it was 105%; in the assay on U251 CNS it was 84.1%; in the assay on PC-3 prostate it was 75.9%; with SK-MEL-5 melanoma it was 68.6%. For the same molecule, the growth with UACC-62 melanoma was 67.3%; in the assay with LOX IMVI melanoma, 87.5%; in the assay with SK-MEL-28 melanoma it was 97.5%; in the assay on SK-MEL-2 melanoma, 92.3%; with EKVX NSCLC, 92.8%; with SN12C renal, 85.4%. For the same molecule, the growth was 71.5% with UO-31 renal; 106% in the assay with TK-10 renal; 89.3% in the assay with ACHN renal; 75.3% with CAKI-1 renal; 93.9% with CCRF-CEM leukemia; 69% in the assay with MOLT-4 leukemia.
Turning to `Oc1c(Cl)cc(Cl)c(Cl)c1CNCCNCc1c(O)c(Cl)cc(Cl)c1Cl`, the growth with HCT-15 colon was 25.1%; in the assay on HT29 colon it was 26.8%; with SNB-19 CNS, 15.9%; in the assay on U251 CNS it was 10.1%; in the assay with PC-3 prostate, 44.4%; with SK-MEL-5 melanoma, -1.48% (active). The growth in the assay on UACC-62 melanoma was -13.3% (active); in the assay with LOX IMVI melanoma, 6.53% (active); in the assay with SK-MEL-28 melanoma, 21.4%; in the assay with SK-MEL-2 melanoma, 18.3%; in the assay with EKVX NSCLC, 22.4%; in the assay with SN12C renal, 36.2%. Also, the growth is 0.579% (active) with UO-31 renal; 39.5% in the assay on TK-10 renal; 8.86% (active) in the assay with ACHN renal; 9.72% (active) in the assay with CAKI-1 renal; 51.3% in the assay with A498 renal; 4.31% (active) with CCRF-CEM leukemia. Also, the growth with MOLT-4 leukemia was 10%.
For `Cc1cc2nc3c4cc(C=O)ccc4n(CCN(C)C)c3nc2cc1C`, the growth in the assay on HCT-15 colon is 2.81% (active); in the assay on HT29 colon it was 6.7% (active); in the assay with SNB-19 CNS, 28.1%; in the assay with U251 CNS, 16.8%; with PC-3 prostate, 15.5%; in the assay with SK-MEL-5 melanoma, 6.63% (active). For the same molecule, the growth is 21.5% with UACC-62 melanoma; -40.5% (active) in the assay on LOX IMVI melanoma; 37.1% with SK-MEL-28 melanoma; 11.7% in the assay on SK-MEL-2 melanoma; 25.4% with EKVX NSCLC; 20.5% in the assay with SN12C renal. For the same molecule, the growth was -28.6% (active) in the assay with UO-31 renal; 23.2% in the assay with TK-10 renal; -15% (active) with ACHN renal; 3.46% (active) in the assay on CAKI-1 renal; 21.7% in the assay on CCRF-CEM leukemia; 9.19% (active) in the assay on MOLT-4 leukemia.
As for `Cc1cc(C)c(S(=O)(=O)Oc2ccccc2[N+](=O)[O-])c(C)c1`, the growth with HCT-15 colon was 15.8%; with HT29 colon, 3.94% (active); with SNB-19 CNS, 33.1%; in the assay with U251 CNS, 29.7%; in the assay with PC-3 prostate, 20.7%; with SK-MEL-5 melanoma it was 6.18% (active). The growth was 24.5% with UACC-62 melanoma; 43.4% in the assay with LOX IMVI melanoma; 50.6% with SK-MEL-28 melanoma; 7.67% (active) in the assay with SK-MEL-2 melanoma; 48.2% in the assay on EKVX NSCLC; 35.6% in the assay on SN12C renal. Also, the growth in the assay on UO-31 renal was 22.8%; in the assay with TK-10 renal it was 33.9%; in the assay on ACHN renal, 37.4%; with CAKI-1 renal it was 24%; with CCRF-CEM leukemia, 20.6%; in the assay with MOLT-4 leukemia it was 34.6%.
Consider `O=C(/C=C/c1ccc[nH]1)c1ccc(-n2ccc(C(F)(F)F)n2)c(F)c1`, for which the growth in the assay with HCT-15 colon was 85%; with HT29 colon, 92.5%; in the assay with SNB-19 CNS it was 101%; with U251 CNS, 88.7%; with PC-3 prostate, 48.1%; with SK-MEL-5 melanoma, 97.6%. In addition, the growth in the assay on UACC-62 melanoma is 84.9%; in the assay on LOX IMVI melanoma it was 97.7%; with SK-MEL-28 melanoma, 100%; in the assay with SK-MEL-2 melanoma, 108%; in the assay on EKVX NSCLC, 80.2%; in the assay on SN12C renal, 92.1%. For the same molecule, the growth was 46.9% in the assay on UO-31 renal; 104% in the assay with TK-10 renal; 103% in the assay with ACHN renal; 93% in the assay on CAKI-1 renal; 59.7% with CCRF-CEM leukemia; 84% in the assay on MOLT-4 leukemia.
Regarding `O=C(CCN1CCCC1)c1ccc([N+](=O)[O-])cc1`, the growth was 100% with HCT-15 colon; 101% with HT29 colon; 116% in the assay with SNB-19 CNS; 98.4% in the assay with U251 CNS; 99.8% in the assay on PC-3 prostate; 101% in the assay on SK-MEL-5 melanoma. The growth with UACC-62 melanoma is 105%; in the assay on LOX IMVI melanoma, 102%; with SK-MEL-28 melanoma, 104%; with SK-MEL-2 melanoma, 111%; in the assay on EKVX NSCLC, 97.5%; in the assay on SN12C renal, 106%. The growth in the assay with UO-31 renal was 87.3%; in the assay with TK-10 renal, 101%; with ACHN renal, 106%; in the assay on CAKI-1 renal it was 97.3%; with A498 renal, 92.9%; with CCRF-CEM leukemia it was 103%. Moreover, the growth in the assay on MOLT-4 leukemia is 113%.
In the case of `O=C(/C=C(O)/C=C/c1ccc(SC(F)(F)F)cc1)/C=C/c1ccc(SC(F)(F)F)cc1`, the growth in the assay on HCT-15 colon was 88.5%; in the assay on HT29 colon, 83.2%; with SNB-75 CNS, 115%; in the assay on SNB-19 CNS it was 90.3%; with U251 CNS, 66.5%; in the assay with PC-3 prostate, 81%. Besides, the growth in the assay on SK-MEL-5 melanoma is 91.4%; in the assay with UACC-62 melanoma, 75.9%; in the assay with SK-MEL-2 melanoma it was 101%; in the assay with SN12C renal, 94.2%; with UO-31 renal, 73.1%; in the assay on TK-10 renal, 101%. The growth is 102% in the assay with ACHN renal, 96% with CAKI-1 renal, 60.7% in the assay on CCRF-CEM leukemia and 76.1% with MOLT-4 leukemia.

Source of the values: PubChem BioAssay (NCI).
